From PubChem
Compounds with a hit are over-represented: about 7.5% of the library has one in this group of screens.
SMN2 splice up – SMN2 splice variant enhancement; HEK293 SMN2-luciferase splicing reporter, luminescence, 30-36 h; Potency, µM (doses to about 46.1 µM), for the others: at the highest dose activity change, positive = activation, most hits filed as activators; actives 2.8% (n = 210,000); note: % of control where 0% means no effect; nearly all actives have a fitted effect of over 55% in size
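HEK293 cells carry an SMN2 […]–luciferase reporter in which exon 7 inclusion puts luciferase in frame. Cells were plated 10-12 h before compound addition, then incubated 30-36 h at 37C. ONE-Glo luminescence was read; sodium butyrate at 4.5 mM final served as control.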
ELG1 genotox – inducers of genotoxicity in HEK293T ELG1-luciferase cells; HEK293T ELG1-luciferase reporter, luminescence, 16 h; Potency, µM (top dose mostly 46 µM), for the others: top-dose activity change, positive = activation, actives largely listed as activators; actives 1.3% (n = 330,000); note: % of control where 0% means no effect; nearly all actives have a fitted effect of over 60% in size
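After overnight (16 hr) compound treatment at 37 °C, ELG1-luciferase HEK293T cells were lysed with ONE-Glo; luminescence quantified 30 min later at room temperature.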
FLuc counter – inhibits or activates purified firefly luciferase, miR-21 counter-screen. P08659. purified FLuc, Km substrates, luminescence inhibition. Potency, µM (doses to about 57.5 µM), without a hit: top-dose activity change, negative = inhibition, most hits filed as inhibitors. actives 6.9% (n = 360,000);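 note: plate controls were vehicle for no effect and reference inhibitor for full effect; nearly all actives have a fitted effect of over 55% in size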
Target sequence (P08659 whole entry, looked up): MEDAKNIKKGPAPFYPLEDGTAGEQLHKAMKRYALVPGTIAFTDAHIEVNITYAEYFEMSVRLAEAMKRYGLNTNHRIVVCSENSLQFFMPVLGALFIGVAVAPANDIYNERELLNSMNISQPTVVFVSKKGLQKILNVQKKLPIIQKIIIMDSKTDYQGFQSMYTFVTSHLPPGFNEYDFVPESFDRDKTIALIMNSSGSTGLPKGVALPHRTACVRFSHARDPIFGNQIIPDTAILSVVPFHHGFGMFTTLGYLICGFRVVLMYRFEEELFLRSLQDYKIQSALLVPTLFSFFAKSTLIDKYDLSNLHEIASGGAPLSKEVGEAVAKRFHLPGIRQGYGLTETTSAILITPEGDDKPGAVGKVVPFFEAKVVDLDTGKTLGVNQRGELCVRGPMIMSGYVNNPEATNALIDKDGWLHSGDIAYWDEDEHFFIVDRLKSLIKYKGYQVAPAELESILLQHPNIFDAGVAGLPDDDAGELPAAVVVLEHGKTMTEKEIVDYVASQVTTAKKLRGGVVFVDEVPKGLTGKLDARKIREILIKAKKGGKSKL
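Purified P. pyralis luciferase (10nM final) with 10uM D-luciferin and 10uM ATP (Km levels) in 50mM Tris acetate pH 7.5, 10mM Mg acetate, 0.01% Tween-20, 0.05% BSA; qHTS 6-point titration, ~60 µM downward; luminescence read.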
KinaseGlo FLuc – blocks Kinase-Glo luciferase, a counter-screen artifact; AID 1379; Kinase-Glo luciferase, ATP luminescence, 8 min; Potency, µM (doses to about 38.3 µM), without a hit: at the top dose activity change, negative = inhibition, actives largely listed as inhibitors; actives 0.28% (n = 200,000); note: % is set by controls: 0 for no effect and ±100 for the full control effect; nearly all actives have a fitted effect of over 60% in size
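Compounds were added to a substrate mix at pH 7.2 (50 mM imidazole, 10 uM ATP, within the enzyme's linear range), followed by Kinase-Glo detection reagent; luminescence was measured after 8 minutes at ambient temperature.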
Rab9 prom act – activates the Rab9 promoter; Huh7 Rab9 promoter-luciferase reporter, luminescence, 24 h; actives 2.8% (n = 320,000); Potency, µM (top dose mostly 9.22 µM), without a hit: at the highest dose activation, negative = inhibition, actives largely listed as activators; note: % of control where 0% means no effect; nearly all actives have a fitted effect of over 60% in size
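Promoter activation is measured as luciferase luminescence in Huh7 cells stably transfected with a Rab9 promoter–luciferase construct, following 24 h compound exposure at 37 °C and 10 min reagent incubation at ambient temperature.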
NPC1 prom act – activators of NPC1 promoter | actives 2.4% (n = 320,000) | Huh7 NPC1 promoter luciferase reporter, 24 h | Potency, µM (series often up to 9.22 µM), for inactives: at the top dose activation, actives largely listed as activators; note: % of control where 0% means no effect; nearly all actives have a fitted effect of over 60% in size
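Luminescence read-out of NPC1 promoter-driven luciferase in stably transfected Huh7 cells; compounds delivered in DMSO and left 24 h at 37C, 5% CO2, qHTS titration format.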
* = called active by the depositor; ? = inconclusive; . = no result given; [ ] = remark or other dose. Calls come from the whole dose curve; as a rule, active = well fitted curve in the direction sought with a large enough effect; inconclusive = small, poorly fitted or top-dose-only effect, or another doubt; inactive = no such curve, though single readings can be large; an effect the other way counts as inactive or inconclusive. Potency is the fitted concentration of half-maximal effect.

SMILES	SMN2 splice up	ELG1 genotox	FLuc counter	KinaseGlo FLuc	Rab9 prom act	NPC1 prom act
Cc1ccnc(NC(=O)c2ccc3c(c2)S(=O)(=O)c2ccccc2C3=O)c1	.	7%	15µM*	.	24%	?
COc1ccc(-c2noc(-c3cccnc3)n2)cc1OC	?	?	15µM*	-12%	3.5µM*	?
Cc1ccccc1OCC(=O)NC1=NCCS1	13µM*	9.2µM*	12µM*	-11%	2.8µM*	1.8µM*
Cc1nn2c(N)c(-c3ccccc3)cnc2c1-c1ccccc1	.	?	0.95µM*	.	1.6µM*	2.2µM*
NS(=O)(=O)c1cccc(NC(=O)CSc2nnc3n2CCCCC3)c1	.	-1%	.	.	.	.
Cc1ccco1	5%	.	.	.	.	.
O=c1cnc2cnc(Oc3ccccc3)nc2n1CCc1ccccc1	-3%	.	.	0%	.	.
COCCCN1C(=O)c2ccc(C(=O)NCCc3ccccc3)cc2C1=O	.	?	6µM*	.	?	29%
CN(C)c1ccc(/C=C2\CCCCC2=O)cc1	22µM*	5.8µM*	2.7µM*	-4%	3.2µM*	3.5µM*
COc1cccc(/C=c2\sc3nc(-c4cccs4)nn3c2=O)c1OC	17%	2%	8.5µM*	-4%	-3%	0%
Cc1ccc(-c2nc3ccccc3s2)cc1NC(=S)NC(=O)c1cccc2ccccc12	?	?	11µM*	2%	1%	-2%
O=C(COC(=O)/C=C/c1ccccc1Cl)Nc1cccnc1Cl	.	-1%	.	.	.	.
CCn1c(C(=O)OC)cc2c1ccn2-c1ccc(F)cc1	16µM*	16µM*	9.5µM*	1%	?	?
c1ccc(CSc2ccc(-c3ccco3)nn2)cc1	13µM*	8.2µM*	2.4µM*	-6%	1.8µM*	4µM*
CC(/C=N/NC(=O)c1ccc(Br)cc1)=C\c1ccccc1	12%	?	?	3%	1%[1.84 µM]	20%
Cc1occc1C(=O)N1CCN(S(=O)(=O)c2ccc(F)cc2)CC1	.	0%	7%	.	-2%	-7%
O=C(COc1ccc2ccccc2c1Br)Nc1ncn[nH]1	-1%	?	13µM*	11%	13%	6%
N/C(=N\OC(=O)/C=C/c1ccccc1Cl)c1cccnc1	.	21µM*	7.6µM*	.	?	?
CCc1ccc(C(=O)COC(=O)[C@@H](NC(N)=O)[C@@H](C)CC)cc1	-3%	?	1.3µM*	-1%	?	18%
COc1ccccc1-n1c(C)cc(/C=C2\C(=N)N3N=C(CC(=O)N4CCOCC4)SC3=NC2=O)c1C	.	7%	24µM*	.	-2%	4%
CCOC(=O)c1cc(COc2cc(Cl)cc(Cl)c2)on1	.	-1%	3%	.	0%	2%
Cc1cc(C)c2c(-n3cccc3)c(C(=O)O)sc2n1	?	?	2.7µM*	-9%	0.63µM*	1µM*
O=C(N/N=C/c1ccc[nH]1)c1sc2ccccc2c1Cl	-24%	17%	7.6µM*	-8%	-8%	-8%
CN(C)S(=O)(=O)c1ccc2nc(NC(=O)c3cccnc3)sc2c1	14µM*	.	3.8µM*	-1%	.	.
N#CCCCS(=O)(=O)c1nc2ccccc2s1	10%	.	.	-1%	.	.
SMILES	SMN2 splice up	ELG1 genotox	FLuc counter	KinaseGlo FLuc	Rab9 prom act	NPC1 prom act
Cc1c(C(=O)N(Cc2ccco2)Cc2ccccc2Cl)oc2ccc(F)cc12	-8%	.	-12%	.	.	.
COC(=O)c1sccc1NC(=O)c1cc2c(s1)CCCC2	8%	4%	8.5µM*	-11%	?	26%
COc1cc(/C=N/Nc2nc3ccccc3s2)cc([N+](=O)[O-])c1O	.	4%	11µM*	.	22%	?
COc1ccc(NC(=O)Cn2c(=O)nc(-c3ccccc3)c3ccccc32)cc1OC	.	.	-3%	.	.	.
CCCN(CCC)S(=O)(=O)c1ccc(C(=O)N2CCn3c4c(c5cc(C)ccc53)CCCC42)cc1 (stereo unspecified)	-1%	.	?	.	.	.
Cc1ccn2cc(-c3cccc(NS(C)(=O)=O)c3)nc2c1	.	?	6.7µM*	-17%	2.5µM*	3.2µM*
COc1ccccc1C(=O)Nc1nc(-c2ccccc2)ns1	9%	.	?	.	.	.
CCOc1ccc(NC(=O)CC2C(=O)N(c3ccccc3)C(=O)N2C2CCCCC2)cc1 (stereo unspecified)	-2%	.	1%	.	.	.
O=C(Nc1nc(-c2cc3ccccc3oc2=O)cs1)c1ccc(Br)o1	28%	4%	6%	-10%	4%	10%
CCCc1cc(=O)n2[nH]c(-c3ccc(C)cc3)cc2n1	13µM*	?	9.5µM*	0%	4µM*	4µM*
Cc1ccc(Cn2c(SCC(=O)NCc3ccccc3Cl)nc3ccsc3c2=O)cc1	.	.	4%	.	.	.
COc1ccc(C(=O)/C=C/c2ccc(OC3CSC3)cc2)cc1OC	-90%	6%	?	-17%	-5%	-3%
COc1ccc(Cl)cc1NC(=O)CN(c1cccc(C)c1C)S(C)(=O)=O	-2%	.	3%	.	.	.
CSCCNC(=O)c1ccc(C(C)(C)C)cc1	?	?	3µM*	-5%	4µM*	4µM*
CCOC(=O)C(C)n1nc(/C=C/c2ccc(OC)cc2)ccc1=O (stereo unspecified)	7%	3%	-13%	2%	-6%	8%
O=C(Nc1cccc(NC(=O)c2ccc(F)cc2)c1)c1ccc(F)cc1	.	7%	-2%	.	14%	1%
Cc1c(NC(=S)NC(=O)Cc2ccccc2)cccc1C(=O)O	21%	8%	?	4%	16%	1%
Cc1cccc(NC(=O)CN2CCN(C(=O)c3ccc(-c4nc5ccccc5s4)o3)CC2)c1C	.	-2%	24µM*	.	18%	11%
CCC(=O)Nc1cccc(NC(=S)NC(=O)c2ccc(Cl)cc2)c1	?	15%	-20%	3%	3.5µM*	?
